Shown is part of a subset that was picked to be rich in hits.
CBX7 inh: CBX7 chromodomain binding inhibitors, primary screen, biochemical, AlphaScreen; AlphaScreen His6-CBX7 / biotin-H3K27me3 peptide binding; hits give low values; normalised signal (fraction of DMSO) (concentration not given with the values); 1.1% of 66,000 active; AID 1224903, 2016; in the data active = normalised signal below about 0.5
Target sequence (O95931 whole entry, looked up): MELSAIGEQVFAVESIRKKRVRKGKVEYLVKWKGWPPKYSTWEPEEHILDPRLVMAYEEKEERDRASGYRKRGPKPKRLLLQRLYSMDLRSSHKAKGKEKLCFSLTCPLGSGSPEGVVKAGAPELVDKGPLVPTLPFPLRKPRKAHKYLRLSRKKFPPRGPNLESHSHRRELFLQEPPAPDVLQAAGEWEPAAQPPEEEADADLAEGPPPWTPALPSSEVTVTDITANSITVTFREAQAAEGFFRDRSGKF
Hits are given with their value; . = inactive; ! = not confirmed by another sample.

SMILES	CBX7 inh
Brc1ccc(-c2csc(Nc3ccc4c(c3)OCO4)n2)cc1	0.35!
O=C(Nc1nccs1)c1ccc(S(=O)(=O)N2CCOCC2)cc1	.
Cc1ccccc1Nc1c(-c2c[nH]c3ccccc23)nc2ccc(Br)cn12	.
CCN(CCCNC(=O)c1cc(-c2cccnc2)nc2ccccc12)c1ccccc1	.
Cc1ccc(-c2ccc(=O)n(CC(=O)NCc3cccnc3)n2)cc1	.
COc1ccc2c(c1)c(=O)c(S(=O)(=O)c1ccc(C)cc1)cn2Cc1ccc(Cl)cc1	.
Cc1ccn2c(Nc3ccc(F)cc3)c(-c3ccccn3)nc2c1	0
CCOC(=O)c1c(-c2ccc(F)cc2)csc1NC(C)=O	.
CN1CCN(C(=O)c2nn(C)c(=O)c3ccccc23)CC1	.
CC(CNC(=O)c1ccc2nc(N3CCOCC3)sc2c1)c1ccccc1 (configuration not stated)	.
CC(C)(C)C(=O)Nc1nnc(Cc2ccc(F)cc2)s1	.
CCN(CCNC(=O)c1cc(-c2cccnc2)nc2ccccc12)c1ccccc1	0.47
c1ccc(-c2nc3ccccn3c2Nc2ccc3c(c2)OCO3)cc1	.
COc1ccccc1CNC(=O)CN1CCN(Cc2ccc(C)cc2)C1=O	.
COc1cccc(NC(=O)c2cc3c(s2)-c2ccccc2OC3)c1	.
CCCOc1ccc(C2CC(=O)NC3=C2C(=O)CC(C)(C)C3)cc1OC (configuration not stated)	.
Cc1ccc(Nc2c(-c3ccccn3)nc3ccc(Cl)cn23)cc1	.
Cc1ccn2c(Nc3ccc4c(c3)OCO4)c(-c3ccsc3)nc2c1	.
CCOc1ccc(C(=O)Nc2ccc3oc(-c4ccc(F)cc4)nc3c2)cc1	.
CCCc1cc(-c2nc(-c3cccc([N+](=O)[O-])c3)cs2)ccn1	0.43
COc1ccccc1C(=O)NCCc1c(C)[nH]c2ccc(OC(F)(F)F)cc12	.
N#Cc1nc(COc2cccc(Cl)c2)oc1N1CCCCC1	.
Cc1ccc(C)c2[nH]c(=O)c(CCNC(=O)c3ccc(Br)cc3)cc12	.
CCOC(=O)c1cc(-c2ccccc2)n(CCC(=O)Nc2ccc(Cl)cc2)c1C	.
CC(C)NC(=O)CNc1ccccc1-c1nc2ccccc2[nH]c1=O	.
SMILES	CBX7 inh
CCOc1ccc(NC(=O)c2c(NCc3cccs3)sc3c2CCCCC3)cc1	0.44
CC1CN(S(=O)(=O)c2ccc(C(=O)Nc3nc(-c4ccncc4)cs3)cc2)CC(C)O1 (configuration not stated)	.
CC(C)(C)c1ccc2c(c1)N(CC(=O)NCCc1ccccc1)C(=O)CO2	0.41
O=C(Nc1nnc(C2CC2)o1)c1ccc(S(=O)(=O)N2CCOCC2)cc1	0.44
COC(=O)c1cccc(N2C(=O)C3C(C2=O)C2(C)C=CC3(C)O2)c1 (configuration not stated)	.
N#Cc1c(NC(=O)c2ccccc2Cl)sc2c1CCCC2	.
Cc1ccc(S(=O)(=O)N(CC(=O)N2CCN(c3ccccc3)CC2)c2ccccc2F)cc1	.
CCc1cc(-c2nc(-c3ccc(Cl)c(Cl)c3)cs2)ccn1	.
CCOCCCNC(=O)c1ccc2c(c1)N=C(CC)c1cc(C)ccc1S2	.
O=C(Nc1cccc(-c2nc3ccccc3o2)c1)c1cccnc1Cl	.
CCC1CCCCN1S(=O)(=O)c1ccc(C(=O)Nc2nnc(C3CC3)o2)cc1 (configuration not stated)	.
CCCCC(=O)Nc1cccc(-c2csc(-c3ccccc3)n2)c1	.
COc1ccc(OC)c(NC2c3ccccc3C(=O)N2c2ccc(Cl)cn2)c1 (configuration not stated)	0.344
Cc1ccn2c(Nc3ccc4c(c3)OCO4)c(-c3ccccn3)nc2c1	0.034
CCOC(=O)c1cc(-c2ccccc2)n(CCC(=O)NC2CCCc3ccccc32)c1C (configuration not stated)	.
O=C(CCn1nc(-c2ccc(Cl)cc2)ccc1=O)N1CCCC1	.
O=S(=O)(c1ccc(-c2csc(Nc3ccc4c(c3)OCO4)n2)cc1)N1CCCCC1	.
O=C(Nc1nnc(-c2ccc(Cl)s2)o1)c1ccc(S(=O)(=O)N2CCCCC2)cc1	0.16
c1ccc(-c2csc(N3CCN(Cc4ccc5c(c4)OCO5)CC3)n2)cc1	.
CC(NC(=O)c1cc2c(-c3ccccc3F)nn(C)c2s1)c1ccc2c(c1)OCCO2 (configuration not stated)	.
Cc1ccc(Nc2nc3ccccc3nc2NS(=O)(=O)c2ccc(Cl)cc2)cc1C	.
CCC1CCCCN1CCNS(=O)(=O)c1ccc2c(c1)CCN2C(=O)C1CCC1 (configuration not stated)	.
Cc1ccc2nsnc2c1NC(=O)c1cc(Cl)ccc1Cl	.
Cc1ccc(Nc2c(-c3ccccn3)nc3cccc(C)n23)cc1	0.0014
CCN1CCCc2cc(CN(C(=O)Nc3ccc(C)c(C)c3)C3CCCC3)ccc21	0.44
CCCNC(=O)C1CCCN(c2nc3ccc(OCC)cc3s2)C1 (configuration not stated)	.
CCCCN(CC)S(=O)(=O)c1ccc(C(=O)Nc2nc(-c3ccncc3)cs2)cc1	.
CCCCn1cnc2cc(NCc3ccc(OCC)cc3)ccc21	.
